Laboratory results published in PubChem BioAssay (NCI).
Compounds without any hit were thinned out: in the full panel of roughly 83,000, 20% have a hit.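 Single-concentration screen, 48 h exposure, 96-well plates. Endpoint: percent growth. Below 10 = active.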 Unmarked numbers belong to inactive results. Activity calls are given as the source filed them.

How the values were obtained:
Test in all cases: NCI-60 one-dose screen, 48 h (100 = growth as untreated, 0 = no growth, -100 = all killed)
Conditions in all cases: 10 µM unless noted
NCI-H23 lung = test system: NCI-H23 lung
NCI-H226 lung = test system: NCI-H226 lung
NCI-H322M lung = test system: NCI-H322M lung
HOP-62 NSCLC = test system: HOP-62 NSCLC
NCI-H460 lung = test system: NCI-H460 lung
HOP-92 NSCLC = test system: HOP-92 NSCLC
NCI-H522 lung = test system: NCI-H522 lung
A549/ATCC NSCLC = test system: A549/ATCC NSCLC
786-0 renal = test system: 786-0 renal
COLO 205 colon = test system: COLO 205 colon

Structure (SMILES) | growth (NCI-H23 lung) [%] | growth (NCI-H226 lung) | growth (NCI-H322M lung) [%] | growth (HOP-62 NSCLC) [%] | growth (NCI-H460 lung) | growth (HOP-92 NSCLC) [%] | growth (NCI-H522 lung) | growth (A549/ATCC NSCLC) [%] | growth (786-0 renal) [%] | growth (COLO 205 colon) [%]
Cc1ccc2[nH]c3ccccc3c2c1 | 96.9 | 103% | 99.6 | 113 | 99.7% | 100 | 101% | 102 | 93.9 | 109
CCCCn1cnc2c(=O)[nH]cnc21 | 106 | 107% | 104 | 105 | 119% | 89.3 | 98.6% | 107 | 105 | 111
CC(C)N1CC(=O)N2CSCC2C1=O (stereo not given) | 111 | 104% | 115 | 111 | 108% | 126 | 102% | 103 | 107 | 114
O=Cc1c(O)c2ccccc2[nH]c1=O | 97.8 | 88.6% | 112 | 102 | 103% | 110 | 94.8% | 90.1 | 104 | 108
CCCOCc1cn[nH]n1 | 107 | 104% | 102 | 99.8 | 111% | 106 | 99.3% | 96 | 102 | 111
CCC(/C=C\C(C)=O)CC | 101 | 107% | 99 | 94.9 | 100% | 102 | 106% | 104 | 101 | 107
CC1(C)OC(=O)CC1=O | 98.6 | 76.1% | 108 | 97.9 | 104% | 81.2 | 86.4% | 69 | 98.4 | 99.6
CC(c1ccccc1)N(C)C (stereo not given) | 110 | 95.3% | 92.3 | 87.9 | 107% | 111 | 98% | 106 | 104 | 103
C=CCc1cc(OC)c(O)c(OC)c1 | 105 | 93.8% | 124 | 97.4 | 108% | 105 | 92.2% | 83.9 | 102 | 105
C/C(O)=C(/C=N/C(=S)Nc1ccccc1)C(=O)Nc1ccccc1C | 103 | 95.8% | 104 | 99.4 | 106% | 92.6 | 94.5% | 97.3 | 102 | 110
CCOC(=O)C(=O)CC(=O)c1ccccc1 | 95.4 | 86.6% | 94.5 | 94.9 | -12.5% (active) | 79.6 | 98.8% | 96.5 | 103 | 100
C=CCN1CCCC1=O | 106 | 102% | 89.3 | 106 | 105% | 99.6 | 101% | 112 | 105 | 95.4
Cn1c(=O)c2nc3c(=O)n(C)c(=O)n(C)c3nc2n(C)c1=O | 95.1 | 107% | 101 | 93 | 102% | 127 | 93.8% | 126 | 91.2 | 126
CC(=O)O[C@H]1CC[C@]2(C)C3=C(C(=O)C[C@H]2C1(C)C)[C@]1(C)CC[C@H]([C@H](C)CCC(=O)O)[C@@]1(C)CC3=O | 98.3 | 107% | 105 | 95.4 | 89.8% | 107 | 81.8% | 101 | 107 | 103
C=COC(=O)CCOCC(CC)CCCC (stereo not given) | 105 | 98.7% | 98.7 | 97.3 | 106% | 111 | 109% | 89.6 | 91.2 | 111
CCCCCCCCCCCCCC/C=C\C(CC(=O)O)C(=O)O (stereo not given) | 108 | 109% | 117 | 105 | 106% | 106 | 107% | 103 | 103 | 97.7
COc1ccc(Nc2cc(Cl)ccc2C(=O)O)cn1 | 102 | 103% | 128 | 111 | 113% | 101 | 100% | 103 | 111 | 103

Structure (SMILES) | growth (NCI-H23 lung) [%] | growth (NCI-H226 lung) | growth (NCI-H322M lung) [%] | growth (HOP-62 NSCLC) [%] | growth (NCI-H460 lung) | growth (HOP-92 NSCLC) [%] | growth (NCI-H522 lung) | growth (A549/ATCC NSCLC) [%] | growth (786-0 renal) [%] | growth (COLO 205 colon) [%]
Cc1ccc(C)c(CN(C)C)c1O | 102 | 97.6% | 108 | 97.4 | 102% | 88.1 | 111% | 106 | 107 | 113
C(=C\c1ccncc1)/c1ccncc1 | 98.7 | 96.4% | 90.8 | 101 | 107% | 87.9 | 5.51% (active) | 96.5 | 107 | 115
CC(=O)N(C(C)=O)c1ccc(C)cc1 | 98.1 | 96.2% | 102 | 105 | 107% | 99.5 | 113% | 104 | 92.7 | 119
CC1(c2ccccc2)CO1 (stereo not given) | 108 | 109% | 125 | 97.2 | 115% | 95.7 | 99.2% | 103 | 102 | 114
CC(C)C(C)(C)C(=O)C(C)(C)C(C)(C)C | 90.6 | 90.5% | 97.9 | 103 | 101% | 88.3 | 92.4% | 93.3 | 108 | 104
NC(=O)N1CCOCC1 | 106 | 100% | 106 | 95.4 | 108% | 72.9 | 94.2% | 106 | 108 | 113
CC(=O)Nc1ccc(C(=O)c2ccc(S(=O)(=O)Nc3ccccc3)cc2)cc1 | 231 | 102% | 73.2 | 100 | 97.8% | 74.2 | 84.4% | 81.3 | 156 | 92.4
COc1ccc(Br)c2c1C(=O)CC2 | 109 | 100% | 159 | 116 | 110% | 94.5 | 43.1% | 122 | 113 | 114
Clc1ncnc2nc[nH]c12 | 94.4 | 96.3% | 104 | 83.7 | 103% | 68.8 | 70.5% | 101 | 101 | 101
C=CC(C)(C)n1cc(C2=C(O)C(=O)C(c3cn(C(C)(C)C=C)c4ccccc34)=C(O)C2=O)c2ccccc21 | 80.7 | 89.9% | 89 | 73.1 | 89.5% | 60.9 | 98.2% | 89.4 | 87.8 | 96.6
CC(=O)NNC(=S)N/C=C/c1c(C)ccc([N+](=O)[O-])c1[N+](=O)[O-] | 94.8 | 110% | 111 | 103 | 102% | 100 | 87.8% | 102 | 97.2 | 101
CC(CC(CCC(=O)O)(c1ccccc1)c1ccccc1)N(C)C (stereo not given) | 98.8 | 95.3% | 95.9 | 96.6 | 107% | 102 | 105% | 89.8 | 98.5 | 104
Cc1ccc(O)c(N)c1 | 121 | 97% | 98.1 | 132 | 103% | 126 | 70.6% | 98.7 | 115 | 117
Cc1ccc(C(C)C)c(OCC(=O)O)c1 | 107 | 105% | 107 | 101 | 107% | 98 | 111% | 90.8 | 102 | 107
CCOP(=O)(NC(c1ccccc1)c1ccccc1)OCC | 108 | 103% | 99 | 95.5 | 107% | 89.7 | 113% | 106 | 102 | 100
CC1(C)CCC(C)(C)NC(=S)N1 | 100 | -99.8% (active) | 109 | 94.9 | 115% | 107 | 94.8% | 108 | 105 | 103
